activity, activity change, negative = inhibition and Potency data for 29 compounds are collected here from PubChem BioAssay (NCATS).

Common to all, as to assay: Confirmatory Screen for Target Class Profiling of Small Molecule Inhibitors of Methyltransferases (AID 1745852); on activity change, negative = inhibition: on the % scale 0 is the no-effect control and ±100 the full control effect
The target of assay [1] is Catechol O-methyltransferase (Homo sapiens) (UniProt P21964). The note with it: MTase-Glo luminescence, SAH detection, recombinant enzyme; measured here: COMT max response; stronger effect = lower value.
Chain of Catechol O-methyltransferase (Homo sapiens) (P21964 whole entry, looked up): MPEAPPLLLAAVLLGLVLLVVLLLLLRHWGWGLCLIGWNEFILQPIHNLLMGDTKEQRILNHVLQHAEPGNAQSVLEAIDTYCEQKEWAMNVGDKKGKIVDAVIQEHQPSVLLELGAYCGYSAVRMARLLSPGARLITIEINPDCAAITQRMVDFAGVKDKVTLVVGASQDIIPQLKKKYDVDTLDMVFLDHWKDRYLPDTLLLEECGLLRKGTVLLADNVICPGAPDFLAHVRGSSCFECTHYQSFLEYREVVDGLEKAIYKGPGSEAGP
Assay [2] addresses Guanidinoacetate N-methyltransferase (Homo sapiens) (UniProt Q14353). The settings on record: MTase-Glo luminescence, SAH detection, recombinant enzyme; activity change, negative = inhibition: at 57.3 µM (top of the series) unless noted; series mostly up to 57.3 µM.
In assay [3] the target is Nicotinamide N-methyltransferase (Homo sapiens) (UniProt P40261). The note with it: MTase-Glo luminescence, SAH detection, recombinant enzyme; measured here: NNMT max response; stronger effect = lower value.
Chain of Nicotinamide N-methyltransferase (Homo sapiens) (P40261 whole entry, looked up): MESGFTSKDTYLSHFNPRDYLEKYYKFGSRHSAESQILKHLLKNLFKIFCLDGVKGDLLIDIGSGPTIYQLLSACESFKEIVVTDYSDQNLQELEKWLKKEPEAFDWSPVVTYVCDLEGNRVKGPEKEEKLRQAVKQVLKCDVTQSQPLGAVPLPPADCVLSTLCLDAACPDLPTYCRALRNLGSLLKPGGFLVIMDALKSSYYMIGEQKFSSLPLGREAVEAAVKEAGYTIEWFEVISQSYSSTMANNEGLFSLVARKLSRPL
Assay [4] addresses Phenylethanolamine N-methyltransferase (Homo sapiens) (UniProt P11086). The note with it: MTase-Glo luminescence, SAH detection, recombinant enzyme; measured here: PNMT max response; stronger effect = lower value.

The source made the active and inactive calls. The call rests on the fitted dose curve.
Potency means the concentration at half of the fitted maximal effect.

Chain of Phenylethanolamine N-methyltransferase (Homo sapiens) (P11086 whole entry, looked up): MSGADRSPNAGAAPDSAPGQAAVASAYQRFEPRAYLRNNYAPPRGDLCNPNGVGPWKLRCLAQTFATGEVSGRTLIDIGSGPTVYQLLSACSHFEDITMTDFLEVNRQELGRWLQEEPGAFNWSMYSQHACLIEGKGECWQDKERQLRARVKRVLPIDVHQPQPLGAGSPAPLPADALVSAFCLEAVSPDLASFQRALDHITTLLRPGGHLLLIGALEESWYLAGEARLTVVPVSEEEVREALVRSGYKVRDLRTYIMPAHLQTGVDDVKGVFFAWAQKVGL

For `COc1ccc(CN2C(=O)c3cc4sccc4n3CC2(C)C(=O)NC2CCC(C)CC2)cc1OC` (stereo unspecified), the activity in assay [1] is -5.8%; in assay [3], -79.1%; in assay [4] it was -7.08%. Besides, the activity change, negative = inhibition in assay [2] stood at 0.162%.
The matching figures for `O=C(CCC[C@@H]1[C@H]2CCCN3CCC[C@@H](CN1Cc1ccccc1)[C@@H]23)Nc1cccnc1`: -3.16%, -11.8%, -2.62% and -5.99%.
The matching figures for `COc1cncc(Nc2ncc(-c3ccccc3OC)c3c2OCC3)c1`: 0.728%, -19.7%, 0.675% and 2.22% [at 85.7 µM].
On the same counts, the results for `CC1CC(C)CN(S(=O)(=O)c2ccc3c(c2)oc(=O)n3CC(=O)Nc2ccc(Cl)cc2)C1` (stereo unspecified) are -4.03%, -8.67%, -61.6% and -1.24%.
`CC(C)Cn1c(=O)c2ccccc2n2c(CCC(=O)N3CCC(Cc4ccccc4)CC3)nnc12`: the activity in assay [1] was -2.5%; in assay [3] it was -56.6%; in assay [4] it was -9.36%. For the same compound, the activity change, negative = inhibition in assay [2] was determined as 0.755%.
With `CCOc1ccccc1CN1CCC(Cc2nc(-c3cccnc3)n[nH]2)C1` (stereo unspecified), the activity is 2.59% in assay [1], -34.4% in assay [3] and -0.0084% in assay [4]. Also, the activity change, negative = inhibition in assay [2] was 0.265%.
`Cc1ccc2c(c1)c(=O)[nH]c1c(C(=O)NCc3ccc4c(c3)OCO4)sc(=S)n12`: the activity in assay [1] was -32.7%; in assay [3], -60.7%; in assay [4], -35.6%. In addition, the Potency in assay [2] was 17.1 µM (active).
Take `COc1ccc(-c2cc3c(cn2)CN(CCc2ccccc2)CCN3)cc1OC`: the activity was -0.529% in assay [1], -18.9% in assay [3] and -48.8% in assay [4]. Besides, in assay [2], the activity change, negative = inhibition turned out to be 3.81% [at 85.7 µM].
On the same counts, the results for `COc1cccc(CN2C(=O)c3nc4ccccc4n3CC2(C)C(=O)NC2CCC(C)CC2)c1` (stereo unspecified) are -5%, -42.5%, -8.56% and 0.902%.
On the same counts, the results for `COc1cccc(Nc2ccnc(-c3nnc(C)n3C3CCCCC3)c2)c1` are 7.43%, -22.9%, 8.64% and 17.8% [at 85.7 µM].
The matching figures for `O=C(c1ccc(Cl)cc1)N1CC2(CCN(CC3CC3)CC2)Cc2ccccc21`: -9.09%, -9.37%, -4.04% and -2.34%.
Consider `COc1ccc(CCNC(=O)c2ccc3c(=O)nc4c(-c5ccccc5)n[nH]n4c3c2)cc1OC`, for which the activity in assay [1] is -11.8%; in assay [3], -10.5%; in assay [4], -12.5%. The Potency in assay [2] was 0.0961 µM (active).
On to `Cc1noc(C)c1-c1cc(-c2ccc(CN(C)C)cc2)cn2cncc12`, for which the figures for the activity in assay [1], in assay [3] and in assay [4] were -2.27%, -10.7% and -3.78%, respectively. Also, the activity change, negative = inhibition in assay [2] is -8.74% [at 85.7 µM].
On the same counts, the results for `Cc1ccccc1-c1[nH]nc2ncc(-c3c(C)noc3C)nc12` are -14.4%, -31.8%, -28.1% and -10.5% [at 85.7 µM].
The matching figures for `CCCC1c2cccn2CCN1C(=O)Nc1cccc(Cl)c1C` (stereo unspecified): -7.65%, -16%, -8.29% and -4.33%.
As to `COc1ccc(CN2C[C@@H](CO)[C@H](c3ccncc3)C2)c(OC)c1`, the activity is 7.35% in assay [1], -21.3% in assay [3] and 8.2% in assay [4]. In addition, the activity change, negative = inhibition in assay [2] stood at 7.27%.
The matching figures for `CCN(CC)CCNC(=O)CCCc1nnc2n3nc(-c4ccccc4)nc3c3ccccc3n12`: -2.75%, -0.56%, -1.77% and 0.717%.
The matching figures for `Cc1cnc(CCNC(=O)Nc2ccc3c(c2)OCCO3)n1C1CCC1`: 2.74%, -5.7%, 1.37% and -0.0713%.
The matching figures for `O=C1COc2ccc(-c3cccc(O)c3)nc2CN1Cc1ccc(C(F)(F)F)cc1`: -39%, -22.9%, -51.9% and -7.53% [at 85.7 µM].
Turning to `O=C(CCc1nnc2n(Cc3ccc(Cl)cc3)c(=O)c3ccccc3n12)N1CCC(N2CCCCC2)CC1`, the activity in assay [1] was -4.51%; in assay [3] it was -21.6%; in assay [4] it was 0.847%. In addition, in assay [2], the activity change, negative = inhibition was -0.992%.
On the same counts, the results for `COc1ncccc1-c1nccn2c(C3CN(Cc4ccccc4O)C3)ncc12` are 2.23%, 7.78%, 3.8% and 2.06% [at 85.7 µM].
Turning to `COc1ccc(CCNC(=O)CCc2nnc3n(CC(C)C)c(=O)c4ccccc4n23)cc1OC`, the figures for the activity in assay [1], in assay [3] and in assay [4] were -6.74%, -43.7% and -6.97%, respectively. Further, the activity change, negative = inhibition in assay [2] is -2.85%.
The matching figures for `O=C(CCc1nnc2n(Cc3ccccc3Cl)c(=O)c3ccccc3n12)NCCc1c[nH]c2ccccc12`: 4.12%, -2.9%, -5.42% and 0%.
With `COCc1nc2nc(-c3ccccc3)c(-c3ccc(O)c(F)c3)cc2n1C`, the activity in assay [1] was -38%; in assay [3], -53%; in assay [4] it was -59.9%. For the same compound, the Potency in assay [2] was 39.3 µM (active).
Turning to `O=S(=O)(c1ccc(Br)cc1)c1nnn2c1nc(NCCc1c[nH]c3ccccc13)c1ccccc12`, the results for the activity in assay [1], in assay [3] and in assay [4] were -1.9%, -1.21% and -6.06%, respectively. Also, in assay [2], the activity change, negative = inhibition is -2.1%.
The matching figures for `N#Cc1cc(CN2CCCC(C(=O)Nc3cccc(-c4ccc(F)cc4)c3)C2)c[nH]1` (stereo unspecified): -4.34%, -14.2%, -5.67% and -9.38%.
The matching figures for `COc1ccc(OC)c2c1cc1n2CC(C)(C(=O)NC2CCCCC2C)N(Cc2ccco2)C1=O` (stereo unspecified): -9.78%, -25.6%, -10.3% and -6.29%.
The matching figures for `c1ccc(CN2CCNc3cnc(Nc4ccc(N5CCOCC5)cc4)cc3C2)cc1`: -14.6%, -15%, -10.3% and -9.27% [at 85.7 µM].
As for `CN1CCN(C)c2cnc(-c3cnn(Cc4ccccc4)c3)cc2C1`, the activity in assay [1] turned out to be 6.86%; in assay [3], 6.62%; in assay [4] it was 8.78%. In assay [2], the activity change, negative = inhibition is 5.27% [at 85.7 µM].
